Experimental data: PubChem BioAssay AID1159580 (chemical genetic matrix, 2015)
Values joined by “and” are separate entries in the source; they are usually repeats but may differ in a detail not shown here. Identical values can stand only once. Screen size: about 5,500 compounds; about 2,000 (36%) were called active. Another 18% or so got no clear call; they are omitted. Rule as the data show it: active = normalized growth mostly below about 0.91 (no sharp cut-off); inconclusive = no clear call, values can overlap the other calls; inactive = mostly above about 0.92. The list shows a part of the results.

Test: chemical genetic growth profiling, strain panel (AID 1159580);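 also: tested at 20 µM; growth read once vehicle control cultures reached saturation at 30 °C; 1 = growth at the plate median or of vehicle wells; lower values mean less growth of the strain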
Settings: growth OD
[1] = S. cerevisiae deletion strains, locus YAL013W, strain DEP1, stronger effect = lower value
[2] = S. cerevisiae deletion strains, locus YNL153C, strain GIM3, stronger effect = lower value
[3] = S. cerevisiae deletion strains, locus YNL322C, strain KRE1, stronger effect = lower value
[4] = S. cerevisiae deletion strains, locus YPL055C, strain LGE1, stronger effect = lower value

Measured: normalized growth

N[C@@H](Cc1ccc(F)cc1)C(=O)O
inactive: [1] 1.01 | S. cerevisiae deletion strains, locus YAL040C, strain CLN3, stronger effect = lower value 0.992 | S. cerevisiae deletion strains, locus YCL061C, strain MRC1 (second series), stronger effect = lower value 0.995 | S. cerevisiae deletion strains, locus YDR363W, strain ESC2, stronger effect = lower value 1.01 | S. cerevisiae deletion strains, locus YER002W, strain NOP16, stronger effect = lower value 0.99 | [2] 0.995 | S. cerevisiae deletion strains, locus YNL175C, strain NOP13, stronger effect = lower value 0.978 | S. cerevisiae deletion strains, locus YNL197C, strain WHI3, stronger effect = lower value 0.995 | S. cerevisiae deletion strains, locus YNL224C, strain SQS1, stronger effect = lower value 0.967 | [3] 1 | S. cerevisiae deletion strains, locus YOR083W, strain WHI5 (second series), stronger effect = lower value 0.988 | [4] 0.99

N[C@@H](Cc1cc(I)c(Oc2ccc(O)c(I)c2)c(I)c1)C(=O)O
active: S. cerevisiae deletion strains, locus YHR079C, strain IRE1, stronger effect = lower value 0.846
inactive: [1] 1.02 | S. cerevisiae deletion strains, locus YBR021W, strain FUR4, stronger effect = lower value 1.01 | S. cerevisiae deletion strains, locus YBR229C, strain ROT2, stronger effect = lower value 0.998 | S. cerevisiae deletion strains, locus YCL029C, strain bik1, stronger effect = lower value 1 | S. cerevisiae deletion strains, locus YDL035C, strain GPR1, stronger effect = lower value 1.01 | S. cerevisiae deletion strains, locus YDL074C, strain BRE1, stronger effect = lower value 1.03 | S. cerevisiae deletion strains, locus YDL101C, strain DUN1, stronger effect = lower value 1.02 | S. cerevisiae deletion strains, locus YDL134C, strain PPH21, stronger effect = lower value 1.01 | S. cerevisiae deletion strains, locus YDL185W, strain tfp1, stronger effect = lower value 1 | S. cerevisiae deletion strains, locus YDL192W, strain arf1, stronger effect = lower value 1 | S. cerevisiae deletion strains, locus YDR101C, strain arx1, stronger effect = lower value 0.986 | S. cerevisiae deletion strains, locus YDR150W, strain NUM1, stronger effect = lower value 1.01 | S. cerevisiae deletion strains, locus YDR162C, strain NBP2, stronger effect = lower value 1.02 | S. cerevisiae deletion strains, locus YDR318W, strain mcm21, stronger effect = lower value 0.982 | S. cerevisiae deletion strains, locus YDR388W, stronger effect = lower value 1 | S. cerevisiae deletion strains, locus YDR502C, strain sam2, stronger effect = lower value 0.987 | S. cerevisiae deletion strains, locus YEL061C, strain CIN8, stronger effect = lower value 1 | S. cerevisiae deletion strains, locus YER110C, stronger effect = lower value 1 | S. cerevisiae deletion strains, locus YER155C, strain BEM2, stronger effect = lower value 1.01 | S. cerevisiae deletion strains, locus YER167W, strain BCK2, stronger effect = lower value 1 | S. cerevisiae deletion strains, locus YGL078C, strain dbp3, stronger effect = lower value 1 | S. cerevisiae deletion strains, locus YGL086W, strain mad1, stronger effect = lower value 0.99 | S. cerevisiae deletion strains, locus YGL248W, strain PDE1, stronger effect = lower value 1.01 | S. cerevisiae deletion strains, locus YGR078C, strain PAC10, stronger effect = lower value 1.01 | S. cerevisiae deletion strains, locus YGR135W, strain pre9, stronger effect = lower value 0.991 | S. cerevisiae deletion strains, locus YGR229C, strain SMI1, stronger effect = lower value 1.02 | S. cerevisiae deletion strains, locus YGR252W, strain gcn5, stronger effect = lower value 0.929 | S. cerevisiae deletion strains, locus YHR030C, strain SLT2, stronger effect = lower value 1 and 0.914 | S. cerevisiae deletion strains, locus YHR079C, strain IRE1 (second series), stronger effect = lower value 0.99 | S. cerevisiae deletion strains, locus YHR094C, strain hxt1, stronger effect = lower value 1.01 | S. cerevisiae deletion strains, locus YHR129C, strain ARP1, stronger effect = lower value 0.999 | S. cerevisiae deletion strains, locus YHR200W, strain rpn10, stronger effect = lower value 0.994 | S. cerevisiae deletion strains, locus YIL066C, strain RNR3, stronger effect = lower value 1.01 | S. cerevisiae deletion strains, locus YIL073C, strain SPO22, stronger effect = lower value 1.02 | S. cerevisiae deletion strains, locus YIL125W, strain kgd1, stronger effect = lower value 1 | S. cerevisiae deletion strains, locus YIR030C, strain dcg1, stronger effect = lower value 1 | S. cerevisiae deletion strains, locus YJL095W, strain BCK1, stronger effect = lower value 0.971 and 0.977 | S. cerevisiae deletion strains, locus YJL134W, strain LCB3, stronger effect = lower value 1.01 | S. cerevisiae deletion strains, locus YJL168C, strain set2, stronger effect = lower value 1 | S. cerevisiae deletion strains, locus YJL187C, strain SWE1 (second series), stronger effect = lower value 1 | S. cerevisiae deletion strains, locus YJR043C, strain POL32, stronger effect = lower value 1.01 | S. cerevisiae deletion strains, locus YJR066W, strain TOR1, stronger effect = lower value 0.864 | S. cerevisiae deletion strains, locus YJR075W, strain HOC1, stronger effect = lower value 0.996 | S. cerevisiae deletion strains, locus YKL009W, strain mrt4, stronger effect = lower value 0.979 | S. cerevisiae deletion strains, locus YKL068W, stronger effect = lower value 1.01 | S. cerevisiae deletion strains, locus YKL085W, strain MDH1 (second series), stronger effect = lower value 1.03 | S. cerevisiae deletion strains, locus YKL085W, strain MDH1, stronger effect = lower value 1.03 | S. cerevisiae deletion strains, locus YKL190W, strain CNB1, stronger effect = lower value 1.01 | S. cerevisiae deletion strains, locus YKR001C, strain vps1, stronger effect = lower value 0.967 | S. cerevisiae deletion strains, locus YLR039C, strain RIC1, stronger effect = lower value 0.978 | S. cerevisiae deletion strains, locus YLR058C, strain SHM2, stronger effect = lower value 1.01 | S. cerevisiae deletion strains, locus YLR102C, strain apc9, stronger effect = lower value 0.999 | S. cerevisiae deletion strains, locus YLR113W, strain HOG1, stronger effect = lower value 1.03 | S. cerevisiae deletion strains, locus YLR262C, strain YPT6, stronger effect = lower value 0.993 | S. cerevisiae deletion strains, locus YLR268W, strain sec22, stronger effect = lower value 0.982 | S. cerevisiae deletion strains, locus YLR330W, strain CHS5, stronger effect = lower value 1.01 | S. cerevisiae deletion strains, locus YLR342W, strain FKS1 (second series), stronger effect = lower value 1.01 | S. cerevisiae deletion strains, locus YLR371W, strain rom2, stronger effect = lower value 1 | S. cerevisiae deletion strains, locus YLR418C, strain cdc73, stronger effect = lower value 0.951 | S. cerevisiae deletion strains, locus YML016C, strain PPZ1, stronger effect = lower value 1.01 | S. cerevisiae deletion strains, locus YML032C, strain rad52, stronger effect = lower value 0.981 | S. cerevisiae deletion strains, locus YML124C, strain tub3, stronger effect = lower value 1.01 | S. cerevisiae deletion strains, locus YMR078C, strain ctf18, stronger effect = lower value 1.01 | S. cerevisiae deletion strains, locus YMR223W, strain ubp8, stronger effect = lower value 0.984 | S. cerevisiae deletion strains, locus YMR263W, strain SAP30, stronger effect = lower value 1 | S. cerevisiae deletion strains, locus YMR307W, strain GAS1, stronger effect = lower value 1.06 | S. cerevisiae deletion strains, locus YNL067W, strain RPL9B, stronger effect = lower value 1.02 | S. cerevisiae deletion strains, locus YNL128W, strain TEP1, stronger effect = lower value 1.02 | [2] 1.01 | S. cerevisiae deletion strains, locus YNL233W, strain BNI4, stronger effect = lower value 1 | S. cerevisiae deletion strains, locus YNL250W, strain rad50, stronger effect = lower value 1.01 | S. cerevisiae deletion strains, locus YNL271C, strain bni1, stronger effect = lower value 0.995 | S. cerevisiae deletion strains, locus YNL298W, strain CLA4, stronger effect = lower value 1 | S. cerevisiae deletion strains, locus YNL307C, strain MCK1, stronger effect = lower value 0.939 | [3] 1.02 | S. cerevisiae deletion strains, locus YNR052C, strain pop2, stronger effect = lower value 0.996 | S. cerevisiae deletion strains, locus YOL006C, strain TOP1, stronger effect = lower value 0.992 | S. cerevisiae deletion strains, locus YOL012C, strain htz1 1.15 | S. cerevisiae deletion strains, locus YOL147C, strain pex11, stronger effect = lower value 0.996 | S. cerevisiae deletion strains, locus YOR061W, strain CKA2, stronger effect = lower value 1.01 | S. cerevisiae deletion strains, locus YOR069W, strain VPS5, stronger effect = lower value 1 | S. cerevisiae deletion strains, locus YOR136W, strain idh2, stronger effect = lower value 1 | S. cerevisiae deletion strains, locus YOR144C, strain elg1, stronger effect = lower value 1 | S. cerevisiae deletion strains, locus YOR184W, strain ser1, stronger effect = lower value 0.963 | S. cerevisiae deletion strains, locus YOR231W, strain MKK1, stronger effect = lower value 1.01 | S. cerevisiae deletion strains, locus YOR316C, strain cot1, stronger effect = lower value 0.998 | [4] 1.05 | S. cerevisiae deletion strains, locus YPL241C, strain CIN2, stronger effect = lower value 1.01 | S. cerevisiae deletion strains, locus YPL256C, strain CLN2, stronger effect = lower value 0.964 | S. cerevisiae deletion strains, locus YPR119W, strain clb2, stronger effect = lower value 1.01 | S. cerevisiae deletion strains, locus YPR141C, strain kar3, stronger effect = lower value 1.01 | S. cerevisiae deletion strains, locus YPR163C, strain tif3, stronger effect = lower value 1.01 | S. cerevisiae deletion strains, locus YPR167C, strain met16, stronger effect = lower value 1 | S. cerevisiae deletion strains, strain wtn01, stronger effect = lower value 0.984 | S. cerevisiae strains, strain wild type, stronger effect = lower value 1.01
